Experimental data taken from PubChem BioAssay (NCATS).
Activity calls are given as the source filed them. The call rests on the fitted dose curve; in most records, active means well fitted curve in the direction sought with a large enough effect; inconclusive means small, poorly fitted or top-dose-only effect, or another doubt; inactive means no such curve, though single readings can be large or run the other way.

Biological target: Hexokinase-4 (Homo sapiens) + Glucokinase regulatory protein (Homo sapiens) (UniProt P35557+Q14397)
Assay: qHTS assay for inhibitors of recombinant human GCK-GKRP interaction: ADP-Glo assay (AID 743206)
Conditions: ADP-Glo luminescence, 60 min, 0% = vehicle-only wells with enzyme present; series mostly up to 76.9 µM
Summary of the method: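 GST-GCK and FLAG-GKRP (15 nM each in the dispensed mix, with 2 uM S6P) react with 0.4 mM ATP and 5 mM glucose (final) in Hepes pH 7.6 for 60 min at room temperature. ADP is measured by ADP-Glo luminescence.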

Sequence of Hexokinase-4 (Homo sapiens) + Glucokinase regulatory protein (Homo sapiens) (P35557 whole entry, looked up): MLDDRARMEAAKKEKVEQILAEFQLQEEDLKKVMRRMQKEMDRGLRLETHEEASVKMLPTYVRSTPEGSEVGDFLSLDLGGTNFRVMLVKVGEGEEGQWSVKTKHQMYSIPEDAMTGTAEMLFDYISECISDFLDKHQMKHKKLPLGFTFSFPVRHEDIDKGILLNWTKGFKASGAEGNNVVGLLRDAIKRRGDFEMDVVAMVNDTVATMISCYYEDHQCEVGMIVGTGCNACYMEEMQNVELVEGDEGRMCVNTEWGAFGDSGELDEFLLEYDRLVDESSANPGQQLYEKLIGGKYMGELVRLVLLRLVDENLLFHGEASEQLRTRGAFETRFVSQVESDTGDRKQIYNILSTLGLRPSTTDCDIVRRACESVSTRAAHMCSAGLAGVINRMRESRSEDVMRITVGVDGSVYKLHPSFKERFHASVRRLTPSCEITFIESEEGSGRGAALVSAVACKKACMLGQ
Sequence of Hexokinase-4 (Homo sapiens) + Glucokinase regulatory protein (Homo sapiens) (Q14397 whole entry, looked up): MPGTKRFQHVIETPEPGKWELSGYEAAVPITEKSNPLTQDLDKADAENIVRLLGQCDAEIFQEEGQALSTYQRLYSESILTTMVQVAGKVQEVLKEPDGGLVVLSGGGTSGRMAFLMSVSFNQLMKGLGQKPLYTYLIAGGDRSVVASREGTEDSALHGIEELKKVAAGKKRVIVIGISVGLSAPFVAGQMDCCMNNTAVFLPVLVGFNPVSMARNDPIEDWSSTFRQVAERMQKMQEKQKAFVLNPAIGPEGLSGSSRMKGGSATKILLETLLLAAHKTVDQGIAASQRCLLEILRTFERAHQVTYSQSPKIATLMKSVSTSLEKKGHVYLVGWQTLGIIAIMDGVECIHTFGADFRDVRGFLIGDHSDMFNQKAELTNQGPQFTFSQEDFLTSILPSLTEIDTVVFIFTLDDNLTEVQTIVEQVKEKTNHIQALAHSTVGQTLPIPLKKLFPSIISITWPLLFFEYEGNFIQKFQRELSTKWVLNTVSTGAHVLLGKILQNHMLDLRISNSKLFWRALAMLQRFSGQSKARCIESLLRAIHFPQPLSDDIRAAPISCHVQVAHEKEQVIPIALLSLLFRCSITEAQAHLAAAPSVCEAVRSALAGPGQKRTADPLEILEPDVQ

`C/C(O)=C(\C#N)C(=O)Nc1cc(Br)ccc1Br` was tested. Which outcome did it give?
Its outcome is “inactive”.

How did the outcome turn out when `N[C@@H](CCl)C(=O)O` was run?
The outcome was “inactive”.

`c1ccc2c(c1)[I+]c1ccccc1-2` was tested. Which outcome did it give?
The outcome was “inactive”.

How did the outcome turn out when `C[N+]1(C)CCOC(O)(c2ccc(-c3ccc(C4(O)C[N+](C)(C)CCO4)cc3)cc2)C1` (centres undefined) was run?
Its outcome is “inactive”.

For `C[Se]C[C@H](N)C(=O)O`, which outcome is on record?
Its outcome is “inactive”.

With `Cc1sc2ccccc2c1CC1=NCCN1` as the compound, how does the outcome read?
Its outcome is “inactive”.

Which outcome does the source give for `Oc1ccc2c3c1O[C@H]1c4oc5ccccc5c4C[C@@]4(O)C(C2)N(CC2CC2)CCC314` (some centres undefined) here?
Its outcome is “inactive”.

How did the outcome turn out when `C[N+]1(C)CCN(c2ccccc2)CC1` was run?
Its outcome is “inactive”.

`OCc1cnc[nH]1` was tested. Which outcome did it give?
Its outcome is “inactive”.

Which outcome does the source give for `CCn1cnc2c(Nc3cccc(Cl)c3)nc(N[C@@H]3CCCC[C@@H]3N)nc21` here?
Its outcome is “inactive”.

`CN(C(=O)Cc1ccc(Cl)c(Cl)c1)C(CN1CCCC1)c1cccc(OCC(=O)O)c1` (centres undefined) was tested. Which outcome did it give?
The outcome was “inactive”.

How did the outcome turn out when `CCN1C[C@@]2(COC)C3[C@@H](OC)C4[C@@H]1C3([C@@H]1C[C@]3(O)[C@H](OC(=O)c5ccccc5)[C@@H]1[C@]4(OC(C)=O)[C@@H](O)[C@@H]3OC)[C@H](OC)C[C@H]2O` was run?
Its outcome is “inactive”.

With `C=CCN1CC[C@]23c4c5ccc(O)c4O[C@H]2/C(=N/NC(=O)c2ccccc2)CC[C@@]3(O)[C@H]1C5` as the compound, how does the outcome read?
Its outcome is “inactive”.

Which outcome does the source give for `C[C@@H]1O[C@H](C[N+](C)(C)C)CS1` here?
The outcome was “inactive”.

With `Nc1ccc(CCN2CCN(c3cccc(C(F)(F)F)c3)CC2)cc1` as the compound, how does the outcome read?
Its outcome is “inactive”.

How did the outcome turn out when `CN1CC[C@@]2(C)c3cc(O)ccc3N(C)C12` (some centres undefined) was run?
The outcome was “inactive”.

Which outcome does the source give for `NC(N)=NOCC[C@H](N)C(=O)O` here?
Its outcome is “inactive”.

For `COC(=O)N1CCN(C(=O)Cc2ccc(Cl)c(Cl)c2)C(CN2CCCC2)C1` (centres undefined), which outcome is on record?
Its outcome is “inactive”.

With `CC(C)[C@@]1(NC(=O)[C@@H]2C[C@@H]3c4cccc5[nH]cc(c45)C[C@H]3N(C)C2)O[C@@]2(O)[C@@H]3CCCN3C(=O)[C@H](Cc3ccccc3)N2C1=O` as the compound, how does the outcome read?
The outcome was “inactive”.

Which outcome does the source give for `NC(C(=O)O)c1cc(=O)[nH]o1` (centres undefined) here?
The outcome was “inactive”.

With `CO[C@H]1CC=C2CCN3CCC4=C(CC(=O)OC4)[C@]23C1` as the compound, how does the outcome read?
Its outcome is “inactive”.

With `c1ccc2c(N3CCNCC3)cccc2c1` as the compound, how does the outcome read?
Its outcome is “inactive”.

How did the outcome turn out when `COc1ccc2[nH]c3c(c2c1)CCNC3` was run?
The outcome was “inactive”.

Which outcome does the source give for `NC(=O)CI` here?
The outcome was “inactive”.

`Cc1[nH]c2ccc(O)cc2c1CCN` was tested. Which outcome did it give?
Its outcome is “inactive”.

For `CNc1ccc2oc(C[C@H]3O[C@@]4(CC[C@H]3C)O[C@H]([C@H](C)C(=O)c3ccc[nH]3)[C@H](C)C[C@H]4C)nc2c1C(=O)O`, which outcome is on record?
Its outcome is “inactive”.

`CN1CCC(c2c[nH]c3ccc(O)cc23)CC1` was tested. Which outcome did it give?
Its outcome is “inactive”.

With `C=CCN1CC[C@]23c4c5ccc(O)c4O[C@@H]2/C(=N/N=C2\CC[C@@]4(O)C6Cc7ccc(O)c8c7[C@@]4(CCN6CC=C)[C@@H]2O8)CC[C@@]3(O)C1C5` as the compound, how does the outcome read?
The outcome was “inactive”.

For `NC(CCCCCP(=O)(O)O)C(=O)O` (centres undefined), which outcome is on record?
Its outcome is “inactive”.

Which outcome does the source give for `NC(=O)COc1c(F)cc(SCCNS(=O)(=O)c2ccccc2)cc1F` here?
Its outcome is “inactive”.

With `C=CCN(C1=NCCN1)c1c(Cl)cccc1Cl` as the compound, how does the outcome read?
The outcome was “inactive”.

Which outcome does the source give for `CC(=O)OCC1=C(C(=O)O)N2C(=O)[C@@H](NC(=O)CCC[C@@H](N)C(=O)O)[C@H]2SC1` here?
Its outcome is “inactive”.

For `CCCN(CCC)C1Cc2cc(OC)c(OC)cc2C1`, which outcome is on record?
The outcome was “inactive”.

`CC(N)Cc1c[nH]c2ccc(O)cc12` (centres undefined) was tested. Which outcome did it give?
The outcome was “inactive”.
